Among all 2,300 compounds or so, about 140 (6.1%) were called active. Not shown: some 18% with an inconclusive outcome. These entries were drawn from the full list. Unmarked numbers belong to inactive results. The call rests on the fitted dose curve; in most records, active means well fitted activation curve with a large enough effect; inconclusive means small, poorly fitted or top-dose-only effect; inactive means flat fitted curve, though single readings scatter.
Target: D(2) dopamine receptor (Homo sapiens) (UniProt P14416)
Sequence (P14416 whole entry, looked up): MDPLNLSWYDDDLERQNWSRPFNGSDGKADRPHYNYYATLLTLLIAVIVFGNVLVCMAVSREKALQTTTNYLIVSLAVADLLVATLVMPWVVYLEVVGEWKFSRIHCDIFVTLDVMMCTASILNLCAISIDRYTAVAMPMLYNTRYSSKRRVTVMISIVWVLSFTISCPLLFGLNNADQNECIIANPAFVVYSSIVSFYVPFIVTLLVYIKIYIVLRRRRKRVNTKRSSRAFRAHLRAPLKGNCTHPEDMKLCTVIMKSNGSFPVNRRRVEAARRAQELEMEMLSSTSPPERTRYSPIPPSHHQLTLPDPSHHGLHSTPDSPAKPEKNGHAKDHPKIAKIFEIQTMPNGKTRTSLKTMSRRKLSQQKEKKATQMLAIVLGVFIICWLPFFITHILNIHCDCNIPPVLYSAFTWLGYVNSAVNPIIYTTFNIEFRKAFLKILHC
Assay: qHTS of D3 Dopamine Receptor Agonist: D2 Dopamine Receptor B-arrestin Agonist Counterscreen; further: nearly all actives have a fitted effect of over 70% in size; on activation: % of control where 0% means no effect
Details: DiscoveRx PathHunter D2 beta-arrestin, luminescence, 90 min; series mostly up to 76.9 µM; activation: at the top concentration
Description: D3 DARs represent a very important target for the treatment of several neuropsychiatric disorders. Indeed, one of the most promising therapeutic applications for the D3 DAR is in the area of addiction and related disorders. […] These findings have been observed with a number of addictive substances including cocaine, amphetamine, nicotine, and alcohol. […] Increased D3 DAR activity can thus lead to neuroprotective and neurorestorative actions in the CNS. […] This assay is used to profile the activity of the identified D3 dopamine receptor agonist against the D2 dopamine receptor. Greater than 10% of the maximum dopamine agonist response is desired for this assay. NIH Molecular Libraries Probe Production Centers Network [MLPCN] NIH Chemical Genomics Center [NCGC] MLPCN Grant: NS064831 Assay Submitter (PI): David Sibley
DiscoveRx D2 cells were thawed from frozen stock and seeded at 2,100 cells/ 3 uL/well media (DiscoveRx Plating Reagent 2) with MultiDrop Combi dispenser (Thermo Scientific, Logan, UT) onto white tissue culture treated 1536-well Aurora plates (Brooks Automation, Chelmsford, MA) and allowed to attach overnight at 37 deg C, 5% CO2. Next, 23 nL/well of compound solutions in DMSO were added with a pintool transfer (Kalypsis, San Diego, CA). […] The rest of the plate was dispensed with buffer only, 1 uL/well as well. The cells were stimulated by compounds or dopamine control for 90 minutes at 37 deg C, 5% CO2, after which 1.5 ul/well of DiscoveRx detection reagent was added with BioRAPTR FRD dispenser. The detection reagent was prepared by mixing of Galacton Star Substrate, Emerald II solution and PathHunter buffer (supplied by the assay kit) together at 1:5:19 proportion accordingly just prior to dispensing. The plates were incubated at ambient temperature for 1 hour and then the luminescent signal was read on ViewLux plate reader (PerkinElmer, Waltham, MA).
Potency means the concentration at half of the fitted maximal effect.

Row | Structure (SMILES) | activation | Potency
1 | OC(COCc1ccco1)CN1CCN(c2ccccc2)CC1 (centres undefined) | 18.6% | 
2 | CN(C)CCOC(=O)C(c1ccccc1)C1(O)CCCC1 (centres undefined) | -3.98% | 
3 | O=C(CN1CCN(c2ncccn2)CC1)Nc1ccccc1C(F)(F)F | 17.1% | 
4 | Cc1c(CC(=O)N2CCN(C(=O)C3COc4ccccc4O3)CC2)c(=O)oc2c(O)c(O)ccc12 (centres undefined) |  | 31.6 µM (active)
5 | Cc1cc(C(=O)NNC(=O)c2ccccc2O)c(C)o1 | -1.85% | 
6 | COc1cccc(NC(=O)C2CCCN(c3ncnc4c3nc3n4CCCCC3)C2)c1 (centres undefined) | -3.08% | 
7 | O=C(CC1NCCc2ccccc21)Nc1cccc(Cl)c1 (centres undefined) | -6.22% | 
8 | Cc1ccc(CN2CCN(c3ncccn3)CC2)c(C)c1 |  | 50.1 µM (active)
9 | CCC(CC)NC(=O)/C=C/c1cccc([N+](=O)[O-])c1 | -0.402% | 
10 | COc1ccc(C2NC(=O)C(=O)/C2=C(\O)c2ccc(Cl)cc2)cc1OC (centres undefined) | -3.12% | 
11 | CC(=O)Nc1ccc(OCC(O)CN2CCN(c3ccccc3Cl)CC2)cc1 (centres undefined) | 18.5% | 
12 | Cc1ccccc1Nc1nc(N)nc(CN2CCN(c3ccccn3)CC2)n1 | -0.216% | 
13 | O=C1CC[C@H](O)CCN1[C@H](CSc1ccc(Br)cc1)Cc1ccccc1 | 0.237% | 
14 | OC(COc1ccc2c(c1)CCC2)CN1CCN(c2cccc(Cl)c2)CC1 (centres undefined) | 27.5% | 
15 | O=C1C=C(c2cccc(Br)c2)C[C@@H](c2ccc(F)cc2)C1 | -3.31% | 
16 | Cc1cccc(OCC(=O)NCC(=O)N/N=C/c2ccc(N(C)C)cc2)c1 | -2.06% | 
17 | Cc1cc(C)c(/C=C2\C(=O)Nc3ccccc32)[nH]1 | -6.49% | 

Row | Structure (SMILES) | activation | Potency
18 | CC(C)CCN1CCN(Cc2cn[nH]c2C2CCCCC2)CC1CCO (centres undefined) | 3.55% | 
19 | CC(=C1C(=O)c2ccccc2C1=O)N1CCN(c2ccccn2)CC1 | 24.7% | 
20 | O=C(CCn1c(=O)[nH]c2ccccc2c1=O)NCCCN1CCN(c2cccc(Cl)c2)CC1 | 12.8% | 
21 | O=C(c1ccco1)N1CCN(Cc2cccc(C(F)(F)F)c2)CC1 |  | 31.6 µM (active)
22 | O=C(c1ccccc1)c1ccc(OCC(O)CN2CCCC2)cc1 (centres undefined) | -1.06% | 
23 | CC(C)(C)n1ncc2c(=O)n(Cc3c(Cl)cccc3Br)cnc21 | 6.34% | 
24 | CC(CCc1ccccc1)NCC(O)c1cccc([N+](=O)[O-])c1 (centres undefined) | 11.9% | 
25 | CCCCC(=O)NNC(=S)NC(=O)C(c1ccccc1)c1ccccc1 | -7.08% | 
26 | O=C(CCCn1c(=O)[nH]c2cc(Cl)ccc2c1=O)NCCN1CCN(c2ccccc2)CC1 | 10.7% | 
27 | O=C(OCc1nc2ccccc2[nH]1)C1CCCCC1 | 10.5% | 
28 | CCn1cc(C(=O)N2CCN(Cc3ccc4c(c3)OCO4)CC2)c2cc(OC)c(OC)cc2c1=O | 18.8% | 
29 | CC(OC(=O)/C=C/c1ccccc1)C(=O)NC1CCCCC1C (centres undefined) | 2.72% | 
30 | CCn1c(=O)n(CC)c2cc(N3CCCC3)c(NC(=O)c3ccccc3Br)cc21 | 2.89% | 
31 | Cc1ccccc1OCC(O)CN1CCN(c2ccccn2)CC1 (centres undefined) | 7.71% | 
32 | CCCN1CC=C2C(C#N)=C(N)C(C#N)(C#N)C(c3cc(OC)ccc3OC)C2C1 (centres undefined) | -1.56% | 
33 | Cn1c(C(=O)NCCCN2CCN(c3cccc(Cl)c3)CC2)cc2c(=O)n(C)c3ccccc3c21 | 9.01% | 
34 | Cc1c(CN2CC[C@@H](N3CCN(c4ccccn4)CC3)[C@H](O)C2)[nH]c2ccc(F)cc12 |  | 28.2 µM (active)

— PubChem BioAssay AID720507 (National Center for Advancing Translational Sciences (NCATS), 2013)
